Values joined by “and” are separate entries in the source; they are usually repeats but may differ in a detail not shown here. Identical values can stand only once. Some structures have more than one record in an assay (separate samples or runs), and their calls can disagree. Active and inactive are the calls of the source. Unless noted, calls follow the shape of the dose curve; as a rule, active = well fitted curve in the direction sought with a large enough effect in the repeat runs; inconclusive = weak or mixed curves; inactive = no such curve, though single readings can be large; an effect the other way counts as inactive or inconclusive.

A short description of test [1]: qHTS assay to identify small molecule antagonists of the thyroid receptor (TR) signaling pathway (AID 743065). Also: nearly all actives have a fitted effect of over 55% in size. Also: potency is read from the fitted curve at half-maximal effect. The method in brief: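 GH3.TRE-Luc rat pituitary cells carrying two TR response elements driving luciferase were plated for 4 h, given compound plus 1 nM T3 (final), and incubated 23.5 h at 37 C. ONE-Glo luminescence measured reporter inhibition; CellTiter-Fluor fluorescence tracked cytotoxicity.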
Background: In qHTS, concentration-response curves come from the screen itself.

Test [2] relates to thyroid hormone receptor (rat, GH3 cells). Kind of test: qHTS assay to identify small molecule agonists of the thyroid receptor (TR) signaling pathway (AID 743066; calls by dose curve).
Test [3] addresses Estrogen receptor (Homo sapiens) (UniProt P03372). The experiment in a line: qHTS assay to identify small molecule antagonists of the estrogen receptor alpha (ER-alpha) signaling pathway (AID 743069; active = well fitted curve in the direction sought with a large enough effect in the signal ratio in the repeat runs, not every such curve was filed as active; inconclusive = weak or mixed curves, or effect the other way; inactive = no such curve, though single readings can be large or run the other way; the % refers to the signal ratio; also: potency is read from the fitted curve at half-maximal effect). The method in brief: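 Estradiol-stimulated ER-alpha-UAS-bla HEK293 cells, 18 hr compound exposure at 37C. LiveBLAzer B/G substrate, 2 hr RT, fluorescence read.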
For test [4] the target is unchanged. The experiment in a line: qHTS assay to identify small molecule agonists of the estrogen receptor alpha (ER-alpha) signaling pathway (AID 743075; calls by dose curve;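 also: HEK293 GripTite cells with ER-alpha and UAS-driven beta-lactamase reporter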; also: potency is read from the fitted curve at half-maximal effect).
Test [5] shares this target. The experiment in a line: qHTS assay to identify small molecule agonists of the estrogen receptor alpha (ER-alpha) signaling pathway using the BG1 cell line (AID 743079). Also: nearly all actives have a fitted effect of over 20% in size. Also: potency is read from the fitted curve at half-maximal effect.
Test [6] can be described thus: qHTS assay to identify small molecule antagonists of the estrogen receptor alpha (ER-alpha) signaling pathway using the BG1 cell line (AID 743080; calls by dose curve;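 also: BG1 cells stimulated with 17beta-estradiol alongside compound; series mostly up to about 70 µM; nearly all actives have a fitted effect of over 25% in size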). The gist of the method:
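Quantitative HTS on the Tox21 10K library: BG1 cells with endogenous ER-alpha and ERE-luciferase reporter, 17beta-estradiol stimulation, 21.5 h compound exposure, luminescence endpoint with parallel fluorescence cytotoxicity counter-read.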

Test [7] is described as follows: qHTS assay to identify small molecule antagonists of the estrogen receptor alpha (ER-alpha) signaling pathway using the BG1 cell line - cell viability counter screen (AID 743081).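 Also: compound given together with 17beta-estradiol as the ER stimulus; nearly all actives have a fitted effect of over 45% in size.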 Also: potency is read from the fitted curve at half-maximal effect.
Test [8] has as its target Aromatase (Homo sapiens) (UniProt P11511). The experiment in a line: qHTS assay to identify aromatase inhibitors (AID 743083). Also: nearly all actives have a fitted effect of over 55% in size. Also: potency is read from the fitted curve at half-maximal effect.
A short description of test [9]: qHTS assay to identify aromatase inhibitors - cell viability counter screen (AID 743084).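 Also: cells stimulated with testosterone during compound exposure; nearly all actives have a fitted effect of over 55% in size.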 Also: potency is read from the fitted curve at half-maximal effect.
Test [10] deals with Aryl hydrocarbon receptor (Homo sapiens) (UniProt P35869). Kind of test: qHTS assay to identify small molecule that activate the aryl hydrocarbon receptor (AhR) signaling pathway (AID 743085). Also: nearly all actives have a fitted effect of over 15% in size. Also: potency is read from the fitted curve at half-maximal effect.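 As to activation: HG2L7.5c1 human HepG2 liver cells with stably integrated DRE-driven firefly reporter; series mostly up to about 70 µM.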 The gist of the method:
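Steps: seed HepG2-AhR-luc cells; allow 5 h at 37C; pin-transfer test compound or vehicle; incubate 24 h at 37C; add viability dye (30 min, 37C) and read fluorescence; add luciferase substrate (30 min, RT) and read luminescence.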

A short description of test [11]: qHTS assay to identify small molecule that activate the aryl hydrocarbon receptor (AhR) signaling pathway - cell viability counter screen (AID 743086).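 Also: HepG2 liver cells carrying the AhR DRE luciferase reporter; series mostly up to about 70 µM; nearly all actives have a fitted effect of over 45% in size.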 The method in brief: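 HepG2-AhR-luc (HG2L7.5c1) cells, 4000/well, were preincubated 5 h at 37C, exposed to compound in qHTS format for 24 hr at 37C, then given CellTiter-Fluor for 30 min; viability was read as fluorescence in the reporter wells.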

In test [12] the target is Peroxisome proliferator-activated receptor gamma (Homo sapiens) (UniProt P37231). Kind of test: qHTS assay to identify small molecule agonists of the peroxisome proliferator-activated receptor gamma (PPARg) signaling pathway (AID 743094; active = well fitted activation curve with a large enough effect in the signal ratio in the repeat runs, not every such curve was filed as active; inconclusive = weak or mixed curves, or effect the other way; inactive = no such curve, though single readings can be large or run the other way; the % refers to the signal ratio). The method in brief: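 Beta-lactamase FRET fluorescence was the read-out after a 1 h room-temperature substrate step, following 17 h compound treatment at 37C of HEK293H cells expressing a UAS-driven bla reporter responsive to PPARg.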

Test [13] has the same target. Kind of test: qHTS assay to identify small molecule antagonists of the peroxisome proliferator-activated receptor gamma (PPARg) signaling pathway (AID 743191; calls by dose curve; also: series mostly up to about 63 µM; nearly all actives have a fitted effect of over 30% in size). The gist of the method:
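GeneBLAzer PPARg UAS-bla HEK293H cells carrying a UAS-driven beta-lactamase reporter were plated at 3000 cells/well, preincubated 5 h at 37C, then given compound for 17 h at 37C; LiveBLAzer B/G FRET substrate was read after 1 h at room temperature.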

The nature of test [14]: qHTS assay to identify small molecule antagonists of the peroxisome proliferator-activated receptor gamma (PPARg) signaling pathway - cell viability counter screen (AID 743194). Also: nearly all actives have a fitted effect of over 55% in size. The method in brief:
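PPARg-UAS-bla HEK293H cells were plated, rested 5 h at 37 C, then treated with compounds plus rosiglitazone (50 nM final) for 17 h at 37 C; viability was then read by CellTiter-Glo luminescence after 30 min at room temperature.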

A short description of test [15]: qHTS assay for small molecule agonists of the antioxidant response element (ARE) signaling pathway (AID 743202; active = well fitted activation curve with a large enough effect in the signal ratio in the repeat runs, not every such curve was filed as active; inconclusive = weak or mixed curves, or effect the other way; inactive = no such curve, though single readings can be large or run the other way; the % refers to the signal ratio; also: potency is read from the fitted curve at half-maximal effect). The method in brief:
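Compounds delivered in DMSO to ARE-bla HepG2 cells (2,000 cells/well, pre-incubated 5 h) and left 16 h at 37 C. LiveBLAzer B/G FRET substrate then added for 2 h at RT before fluorescence reading.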

The nature of test [16]: qHTS assay for small molecule agonists of the antioxidant response element (ARE) signaling pathway - cell viability counter screen (AID 743203; calls by dose curve; also: nearly all actives have a fitted effect of over 55% in size; also: potency is read from the fitted curve at half-maximal effect). The gist of the method:
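HepG2 cells carrying ARE-driven beta-lactamase; 2,000 cells/well; 5 hrs plating; compound pinned from DMSO; 16 hrs 37C/5% CO2; CellTiter-Glo added; 30 min RT; luminescence.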

The nature of test [17]: qHTS assay for small molecule activators of the heat shock response signaling pathway - cell viability counter screen (AID 743209). Also: nearly all actives have a fitted effect of over 50% in size. Also: potency is read from the fitted curve at half-maximal effect. The method in brief: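 Luminescence from CellTiter-Glo, added after the beta-lactamase FRET read, gave the viability signal. Cells were HSE-bla HeLa treated with DMSO-dissolved compounds for 5 h at 37 C following overnight plating.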
Test [18] can be described thus: qHTS assay for small molecule activators of the heat shock response signaling pathway (AID 743210; active = well fitted activation curve with a large enough effect in the signal ratio in the repeat runs, with a control signal flat, not every such curve was filed as active; inconclusive = weak or mixed curves; the % refers to the signal ratio;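 also: HeLa cells with beta-lactamase reporter driven by heat shock elements; series mostly up to about 63 µM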). The gist of the method:
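Reporter gene assay: HeLa cells stably bearing an HSE-bla construct, compound treatment 5 h at 37 C, LiveBLAzer substrate 2.5 h at RT, fluorescence intensity.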

Test [19] is described as follows: qHTS assay to identify small molecule antagonists of the estrogen receptor alpha (ER-alpha) signaling pathway - cell viability counter screen (AID 743074; calls by dose curve;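 also: HEK293 cells carrying ER-alpha-UAS-bla reporter stimulated with 17beta-estradiol; nearly all actives have a fitted effect of over 45% in size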; also: potency is read from the fitted curve at half-maximal effect).
Test [20] in a line: qHTS assay to identify small molecule agonists of the peroxisome proliferator-activated receptor delta (PPARd) signaling pathway - cell viability counter screen (AID 743211). Also: nearly all actives have a fitted effect of over 55% in size. The gist of the method: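 Viability of GeneBLAzer PPARd UAS-bla HEK293H cells was assessed after 17 h compound incubation at 37C, using CellTiter-Glo reagent added after the reporter read and luminescence recorded 30 min later.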

Sequence of Aryl hydrocarbon receptor (Homo sapiens) (P35869 whole entry, looked up): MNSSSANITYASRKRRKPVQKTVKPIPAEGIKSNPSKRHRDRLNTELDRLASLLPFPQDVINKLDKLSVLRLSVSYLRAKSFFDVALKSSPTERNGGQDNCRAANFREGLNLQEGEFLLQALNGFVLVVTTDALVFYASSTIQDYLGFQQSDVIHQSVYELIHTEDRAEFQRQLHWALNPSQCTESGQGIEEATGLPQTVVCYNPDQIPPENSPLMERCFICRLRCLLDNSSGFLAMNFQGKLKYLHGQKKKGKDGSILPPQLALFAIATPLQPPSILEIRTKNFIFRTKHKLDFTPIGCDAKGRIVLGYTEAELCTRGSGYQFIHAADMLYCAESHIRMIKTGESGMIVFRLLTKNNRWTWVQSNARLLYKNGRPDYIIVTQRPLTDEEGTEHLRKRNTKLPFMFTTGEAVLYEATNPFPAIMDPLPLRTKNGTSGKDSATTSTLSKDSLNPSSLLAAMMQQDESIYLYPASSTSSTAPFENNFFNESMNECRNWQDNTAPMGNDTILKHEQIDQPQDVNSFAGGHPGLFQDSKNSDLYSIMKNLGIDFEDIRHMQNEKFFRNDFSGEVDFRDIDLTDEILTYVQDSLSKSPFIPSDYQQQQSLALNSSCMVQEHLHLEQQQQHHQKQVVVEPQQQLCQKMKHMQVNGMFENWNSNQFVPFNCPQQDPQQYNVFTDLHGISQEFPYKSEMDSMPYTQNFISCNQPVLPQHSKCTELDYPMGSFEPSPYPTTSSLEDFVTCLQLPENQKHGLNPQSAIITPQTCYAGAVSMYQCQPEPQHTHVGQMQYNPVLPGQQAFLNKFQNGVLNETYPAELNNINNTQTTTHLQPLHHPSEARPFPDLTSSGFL
Sequence of Estrogen receptor (Homo sapiens) (P03372 whole entry, looked up): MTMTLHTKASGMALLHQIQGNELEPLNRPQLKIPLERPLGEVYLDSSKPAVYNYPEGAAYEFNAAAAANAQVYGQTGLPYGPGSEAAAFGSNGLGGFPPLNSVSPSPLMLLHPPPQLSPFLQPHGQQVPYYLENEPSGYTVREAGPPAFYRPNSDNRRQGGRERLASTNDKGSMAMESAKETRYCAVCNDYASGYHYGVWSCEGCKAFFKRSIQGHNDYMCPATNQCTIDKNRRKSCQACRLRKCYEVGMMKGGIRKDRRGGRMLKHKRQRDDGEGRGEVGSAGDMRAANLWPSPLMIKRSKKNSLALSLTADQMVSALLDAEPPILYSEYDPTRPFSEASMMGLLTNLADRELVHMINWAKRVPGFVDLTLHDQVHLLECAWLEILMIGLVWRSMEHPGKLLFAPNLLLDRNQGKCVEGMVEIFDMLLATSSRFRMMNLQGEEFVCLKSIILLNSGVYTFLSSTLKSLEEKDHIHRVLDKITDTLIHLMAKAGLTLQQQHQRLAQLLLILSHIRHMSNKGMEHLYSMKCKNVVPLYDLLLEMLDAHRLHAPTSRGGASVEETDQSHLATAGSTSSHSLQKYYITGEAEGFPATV
Sequence of Peroxisome proliferator-activated receptor gamma (Homo sapiens) (P37231 whole entry, looked up): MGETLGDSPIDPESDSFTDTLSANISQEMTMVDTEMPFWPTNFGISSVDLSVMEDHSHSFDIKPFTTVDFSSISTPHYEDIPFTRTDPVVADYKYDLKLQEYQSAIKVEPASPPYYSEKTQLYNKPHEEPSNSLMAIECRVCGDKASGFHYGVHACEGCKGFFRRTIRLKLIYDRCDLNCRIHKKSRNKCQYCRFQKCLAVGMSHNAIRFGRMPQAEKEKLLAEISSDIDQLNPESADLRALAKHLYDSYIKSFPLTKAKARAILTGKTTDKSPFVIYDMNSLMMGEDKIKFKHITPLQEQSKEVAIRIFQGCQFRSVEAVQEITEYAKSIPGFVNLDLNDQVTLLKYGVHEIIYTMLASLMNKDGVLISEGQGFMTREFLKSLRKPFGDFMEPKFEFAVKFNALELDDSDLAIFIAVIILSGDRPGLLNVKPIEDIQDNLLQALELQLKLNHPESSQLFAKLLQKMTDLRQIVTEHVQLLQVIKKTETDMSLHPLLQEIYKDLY
Sequence of Aromatase (Homo sapiens) (P11511 whole entry, looked up): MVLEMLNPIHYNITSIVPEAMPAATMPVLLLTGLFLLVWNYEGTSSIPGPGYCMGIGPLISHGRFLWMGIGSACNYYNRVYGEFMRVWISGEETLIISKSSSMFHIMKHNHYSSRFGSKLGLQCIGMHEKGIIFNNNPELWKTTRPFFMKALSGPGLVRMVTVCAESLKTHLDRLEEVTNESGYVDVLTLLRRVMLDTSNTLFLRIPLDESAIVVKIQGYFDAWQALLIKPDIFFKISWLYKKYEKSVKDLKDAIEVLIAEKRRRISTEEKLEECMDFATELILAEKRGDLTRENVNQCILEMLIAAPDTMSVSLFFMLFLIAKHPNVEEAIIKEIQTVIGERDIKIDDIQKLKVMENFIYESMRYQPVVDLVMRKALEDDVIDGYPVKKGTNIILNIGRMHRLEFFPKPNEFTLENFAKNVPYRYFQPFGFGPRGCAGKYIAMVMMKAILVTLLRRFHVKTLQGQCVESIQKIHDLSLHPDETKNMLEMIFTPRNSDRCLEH

For `c1ccc2ncccc2c1`, the Potency result in [1], in test [2], in [3], in [4], in test [5] and in test [6] was “inactive” in each case. Further, the Potency result in test [7], in test [8], in [9], in test [10], in [11] and in test [13] was “inactive” each time. Moreover, the Potency result in [14], in [15], in test [16] and in test [17] was “inactive” in each case. Besides, the result in [12] and in test [18] was inactive.
With `C=C[C@@]1(C)CC(=O)[C@]2(O)[C@@]3(C)[C@@H](O)CCC(C)(C)[C@@H]3[C@H](O)[C@H](OC(C)=O)[C@@]2(C)O1`, the Potency entry in [1], in test [2], in [19], in test [4], in [9] and in [10] was “inactive” throughout. Also, the Potency entry in test [11], in test [14], in test [15] and in test [16] was “inactive” throughout. Also, the Potency in test [8] is 1.19 µM (active) and 969 nM (active); in test [17], 24.5 µM (active) and inactive. Also, the compound was called inactive in test [12] and in [18].
Consider `CC(=O)O[C@]1(C(C)=O)CC[C@H]2[C@@H]3C=C(C)C4=CC(=O)CC[C@]4(C)[C@H]3CC[C@@]21C`, for which the Potency in [1] is 27.3 µM (active); in [15], 19.3 µM (active) and 11.9 µM (active). Further, the Potency result in [2], in [19], in test [4], in test [5], in test [6] and in test [7] was “inactive” in each case. Moreover, the Potency result in [8], in test [9], in test [10], in test [11], in test [14] and in test [16] was “inactive” in each case. The Potency result in test [17] and in [20] was “inactive” each time. Also, the outcome in [12] and in test [18] was inactive.
`IC(I)I`: the Potency entry in [1], in [2], in [19], in [7], in test [8] and in test [9] was “inactive” each time. In addition, the Potency entry in [10], in test [11], in test [13], in test [14], in test [15] and in [16] was “inactive” each time. The Potency entry in [17] and in [20] was “inactive” in each case. For the same compound, the outcome in [12] and in test [18] was inactive.
For `O=C(O)c1ccc(O)cc1`, the Potency result in test [1], in test [2], in test [19], in test [7], in test [8] and in test [9] was “inactive” in each case. Also, the Potency result in test [10], in [11], in [13], in [14], in test [16] and in [17] was “inactive” throughout. Moreover, the compound was classed as inactive in test [12] and in [18].
Regarding `CN(Cc1cnc2nc(N)nc(N)c2n1)c1ccc(C(=O)N[C@@H](CCC(=O)O)C(=O)O)cc1`, the Potency is 335 nM (active) and 54.5 nM (active) in test [1]; 239 nM (active) in test [19]; 9.7 nM (active) and 59.6 nM (active) in test [15]; 6.1 nM (active) and 47.3 nM (active) in [16]. Also, the Potency result in test [2], in [4], in test [5], in [7], in [8] and in [9] was “inactive” each time. Further, the Potency entry in test [11] and in [17] was “inactive” each time. Besides, the compound was classed as inactive in test [18].
For `C=CCCCCCCCCCC`, the Potency entry in [1], in test [2], in test [19], in test [7], in test [8] and in test [9] was “inactive” each time. The Potency entry in [10], in [11], in test [13], in test [14], in test [15] and in [16] was “inactive” in each case. Besides, the Potency result in [17] is “inactive”. Moreover, the compound was called inactive in test [12] and in [18].
With `Nc1ccc(N)c(Cl)c1`, the Potency result in test [1], in [2], in test [19], in [6], in [7] and in test [11] was “inactive” each time. Further, the Potency result in [14], in test [17] and in [20] was “inactive” throughout. Besides, the Potency in test [8] is 61 µM (active) and inactive; in test [9] it was 61 µM (active) and inactive; in test [10], 54.4 µM (active) and 15.4 µM (active); in [15] it was 27.3 µM (active).
With `CC(=O)Oc1ccc(C(c2ccc(OC(C)=O)cc2)c2ccccn2)cc1`, the Potency result in test [1], in test [2], in [19], in test [8], in [9] and in test [10] was “inactive” throughout. Besides, the Potency result in [11], in test [13], in [14], in test [15], in test [16] and in test [17] was “inactive” in each case. The Potency in [3] is 19 µM [inconclusive] (active) and 24.4 µM [inconclusive] (active); in [4] it was 3.01 µM [activator] (active); in test [7], 2.11 µM (active) and 1.92 µM (active). Moreover, the result in test [12] and in test [18] was inactive.
Take `Nc1cc([N+](=O)[O-])ccc1C(=O)O`: the Potency result in test [1], in [2], in test [3], in [4], in test [6] and in [7] was “inactive” each time. Further, the Potency entry in test [8], in [9], in test [11], in test [13], in test [14] and in test [15] was “inactive” each time. The Potency entry in test [16], in [17] and in [20] was “inactive” in each case. The Potency result in [5] was “inactive and 77 µM (active)”; in test [10], 21.7 µM (active). Also, the outcome in test [12] and in test [18] was inactive.
Consider `CC(=O)OC(C)C`, for which the Potency result in [1], in [2], in [3], in [19], in test [4] and in test [6] was “inactive” in each case. For the same compound, the Potency result in test [7], in [8], in test [9], in test [10], in test [11] and in test [13] was “inactive” each time. Further, the Potency result in test [14], in [15], in test [16], in test [17] and in test [20] was “inactive” in each case. For the same compound, the compound was called inactive in [12] and in test [18].
For the compound `c1ccc2cc3ccccc3cc2c1`, the Potency result in test [1], in test [2], in test [19], in test [4], in test [7] and in test [8] was “inactive” each time. Also, the Potency result in [9], in [11], in test [13], in [14], in test [15] and in [16] was “inactive” each time. The Potency result in test [17] and in test [20] was “inactive” in each case. Besides, the compound was called inactive in [12].
`Oc1c(Cl)ccc(Cl)c1Cl`: the Potency entry in [1], in [2], in test [19], in test [4], in [5] and in test [6] was “inactive” in each case. Besides, the Potency result in [7], in [8], in [9], in test [10], in test [11] and in [13] was “inactive” each time. The Potency entry in test [14], in test [17] and in [20] was “inactive” throughout. In addition, the compound was classed as inactive in test [12] and in test [18].
Consider `O=C(O)COCCN1CCN(C(c2ccccc2)c2ccc(Cl)cc2)CC1` (stereo not drawn), for which the Potency result in test [1], in test [2], in test [3], in [19], in test [4] and in test [5] was “inactive” throughout. Besides, the Potency entry in test [6], in test [7], in test [9], in test [11], in test [13] and in test [14] was “inactive” throughout. Further, the Potency entry in [17] and in test [20] was “inactive” in each case. In [12], the compound was called inactive.

The record behind these values is PubChem BioAssay (Tox21).
